Shown are actives, neighbours in structure and some others; about 2.4% of the full set was active somewhere.
Pol eta inh-1 – DNA polymerase eta (human) inhibition | Q9Y253 | recombinant Pol eta, fluorescent DNA replication assay | Potency, µM (series often up to 114 µM), for inactives: top-dose activity change, negative = inhibition, usual class: inhibitors | 390,000 tested, 1.2% active; further: potency means the concentration at half of the fitted maximal effect; on the % scale 0 is the no-effect control and ±100 the full control effect
Target sequence (Q9Y253 whole entry, looked up): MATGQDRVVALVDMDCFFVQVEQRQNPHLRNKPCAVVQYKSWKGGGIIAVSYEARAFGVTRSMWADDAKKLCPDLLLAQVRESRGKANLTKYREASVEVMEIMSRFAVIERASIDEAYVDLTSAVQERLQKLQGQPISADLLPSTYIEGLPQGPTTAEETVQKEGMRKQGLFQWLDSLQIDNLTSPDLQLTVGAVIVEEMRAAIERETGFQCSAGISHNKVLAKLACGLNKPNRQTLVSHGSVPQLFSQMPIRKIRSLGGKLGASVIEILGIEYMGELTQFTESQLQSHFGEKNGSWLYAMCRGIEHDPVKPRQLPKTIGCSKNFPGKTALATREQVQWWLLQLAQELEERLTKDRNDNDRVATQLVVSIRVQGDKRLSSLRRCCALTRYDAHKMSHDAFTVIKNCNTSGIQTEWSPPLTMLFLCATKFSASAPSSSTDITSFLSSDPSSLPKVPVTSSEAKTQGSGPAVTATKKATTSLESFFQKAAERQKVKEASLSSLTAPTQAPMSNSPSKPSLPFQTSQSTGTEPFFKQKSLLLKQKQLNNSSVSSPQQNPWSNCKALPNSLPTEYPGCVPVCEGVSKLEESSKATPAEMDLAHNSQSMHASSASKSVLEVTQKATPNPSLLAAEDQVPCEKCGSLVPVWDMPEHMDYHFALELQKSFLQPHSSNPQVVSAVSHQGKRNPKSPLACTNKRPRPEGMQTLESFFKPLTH
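Pol eta at 10 nM preincubated with compounds 15 min at room temperature; reaction started with fluorescent substrate (50 nM final) and read kinetically at 0 and 10 min.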
POLI inh – blocks human DNA polymerase iota activity. Pol iota fluorescent replication assay, 10 min. Q9UNA4. AID 588590. 390,000 tested, 1% active. Potency, µM (doses to about 115 µM), without a hit: at the top dose activity, negative = inhibition, actives largely listed as inhibitors; further: potency means the concentration at half of the fitted maximal effect
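Fluorescent replication assay read twice, at 0 min and 10 min after adding 50 nM (final) substrate. Enzyme (10 nM) and compounds were first incubated 15 min at room temperature; enzyme-free buffer wells were negative controls.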
FEN1 inh-1 – blocks human flap endonuclease 1; Recombinant FEN1 flap cleavage, fluorescence, 15 min; Potency, µM (titrated, usually from 114 µM), for inactives: top-dose activity change, negative = inhibition, most hits filed as inhibitors; 390,000 tested, 0.35% active; further: potency means the concentration at half of the fitted maximal effect; on the % scale 0 is the no-effect control and ±100 the full control effect; nearly all actives have a fitted effect of over 65% in size
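With each library titrated from low to high concentration, compounds met 10 nM FEN1 for 15 min at room temperature before 50 nM substrate was added; readings at 0 and 15 min fed four-parameter Hill curve fits.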
Pol beta inh – inhibitors of human DNA polymerase beta; Potency, µM (highest dose often 114 µM), without a hit: at the top dose activity change, negative = inhibition, actives largely listed as inhibitors; AID 485314; 340,000 tested, 1.3% active; Pol beta primer extension/strand displacement, fluorescence kinetic; P06746; further: potency means the concentration at half of the fitted maximal effect; on the % scale 0 is the no-effect control and ±100 the full control effect
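Kinetic readout of DNA synthesis with strand displacement by Pol beta. Compound and 10 nM enzyme sit 15 min at room temperature; 50 nM substrate starts the reaction, read immediately and at 10 min.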
WRN helicase inh-1 – WRN helicase (human) inhibition | WRN helicase unwinding, fluorescent forked duplex, kinetic | Potency, µM (highest dose often 114 µM), for inactives: at the highest dose activity change, negative = inhibition, most hits filed as inhibitors | 360,000 tested, 0.46% active | Q14191; further: potency means the concentration at half of the fitted maximal effect; on the % scale 0 is the no-effect control and ±100 the full control effect; nearly all actives have a fitted effect of over 55% in size
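Primary qHTS, 1536-well format. 20 nM WRN + compound, 15 min RT; start with 100 nM forked fluorophore/quencher duplex, 2 mM ATP (final); kinetic read ex 525/em 598 nm.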
Pol kappa inh-1 – DNA polymerase kappa (human) inhibition | purified Pol kappa, fluorescent DNA synthesis assay, 10 min | 400,000 tested, 0.53% active | Potency, µM (top dose mostly 107 µM), inactives show at the highest dose activity, negative = inhibition, hits mostly inhibitors | Q9UBT6 | AID 588579; further: potency means the concentration at half of the fitted maximal effect; on the % scale 0 is the no-effect control and ±100 the full control effect
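10 nM Pol kappa was preincubated with compounds for 15 min at room temperature. Reaction started with 50 nM (final) substrate. Fluorescence read kinetically at 0 and 10 min.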
TbPGK inh – blocks T. brucei phosphoglycerate kinase; shares compounds with Pol kappa inh-1; TbPGK coupled GAPDH assay, Kinase-Glo luminescence; Potency, µM (highest dose often 57.5 µM), inactives show at the top dose activity change, negative = inhibition, hits mostly inhibitors; 500 tested, 79% active; further: potency means the concentration at half of the fitted maximal effect; on the % scale 0 is the no-effect control and ±100 the full control effect; nearly all actives have a fitted effect of over 65% in size
Pol iota confirm – Human Pol iota inhibitor confirmatory assay; shares compounds with Pol kappa inh-1; Pol iota primer extension, TAMRA/BHQ fluorescence; Potency, µM, actives largely listed as inhibitors; 1,500 tested, 77% active; further: potency means the concentration at half of the fitted maximal effect
GALK inh confirm – confirmation of human galactokinase (GALK) inhibitors; shares compounds with Pol eta inh-1; purified GALK, Kinase-Glo ATP depletion luminescence; Potency, µM (series often up to 115 µM), for inactives: top-dose activity, negative = inhibition, actives largely listed as inhibitors; 150 tested, 70% active
GALK redox cs – generates H2O2 by redox cycling, flagging GALK artifacts; shares compounds with Pol eta inh-1; Phenol red-HRP H2O2 redox cycling, absorbance 600 nm; Potency, µM (series often up to 115 µM), inactives show at the top dose activity change, negative = H2O2 signal, most hits filed as inhibitors; 150 tested, 40% active; AID 2035
HEK293 viability – reduces HEK-293 cell viability in GALK counter-screen; Potency, µM (titrated, usually from 46.1 µM), without a hit: at the top dose activity change, negative = cytotoxicity, actives largely listed as inhibitors; AID 2547; shares compounds with Pol eta inh-1; HEK-293 viability, ATP luminescence (CellTiter-Glo), 24/48 h; 170 tested, 10% active; further: potency means the concentration at half of the fitted maximal effect; on the % scale 0 is the no-effect control and ±100 the full control effect
Pol kappa inh-2 – Pol kappa (human) inhibition, cherry-pick confirmation. shares compounds with Pol eta inh-1. purified Pol-kappa, fluorescent strand-displacement substrate. Potency, µM, actives largely listed as inhibitors. 920 tested, 76% active. AID 720501; further: potency means the concentration at half of the fitted maximal effect
Pol eta inh-2 – confirmation of human DNA polymerase eta inhibitors. shares compounds with Pol eta inh-1. Pol eta primer extension, TAMRA/BHQ fluorescence, 10 min. Potency, µM, actives largely listed as inhibitors. 2,600 tested, 64% active. AID 720502; further: potency means the concentration at half of the fitted maximal effect
FEN1 inh-2 – confirmation of human FEN1 inhibitors; shares compounds with FEN1 inh-1; FEN1 flap cleavage, TAMRA/BHQ2 fluorogenic DNA substrate; Potency, µM, most hits filed as inhibitors; 880 tested, 79% active; further: potency means the concentration at half of the fitted maximal effect; nearly all actives have a fitted effect of over 60% in size
WRN helicase inh-2 – confirmation of human WRN helicase inhibitors | shares compounds with WRN helicase inh-1 | WRN helicase DNA unwinding, fluorescence kinetic | Potency, µM (doses to about 57.1 µM), for the others: at the top dose activity, negative = inhibition, actives largely listed as inhibitors | 610 tested, 63% active | AID 720497; further: potency means the concentration at half of the fitted maximal effect; nearly all actives have a fitted effect of over 65% in size
TO displacement – DNA binding via thiazole orange displacement. shares compounds with WRN helicase inh-1. thiazole orange DNA binding displacement, fluorescence. Potency, µM (highest dose often 57.1 µM), for the others: at the highest dose activity change, negative = inhibition, most hits filed as inhibitors. 610 tested, 10% active. AID 720499;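 further: drop in dye fluorescence marks compound binding to DNA; potency means the concentration at half of the fitted maximal effect; on the % scale 0 is the no-effect control and ±100 the full control effect; nearly all actives have a fitted effect of over 60% in size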
BLM counter – blocks human BLM helicase in WRN counterscreen | shares compounds with WRN helicase inh-1 | Recombinant BLM helicase DNA unwinding, red fluorescence | Potency, µM (series often up to 57.1 µM), for the others: at the highest dose activity change, negative = inhibition, actives largely listed as inhibitors | 610 tested, 60% active | AID 720503; further: potency means the concentration at half of the fitted maximal effect; nearly all actives have a fitted effect of over 60% in size
* hit, by the source's call; i = inactive; u = inconclusive; x = no result given; [ ] = dose if it differs, or a comment. The call rests on the fitted dose curve; in most records, active means well fitted curve in the direction sought with a large enough effect; inconclusive means small, poorly fitted or top-dose-only effect, or another doubt; inactive means no such curve, though single readings can be large; an effect the other way counts as inactive or inconclusive.

SMILES	Pol eta inh-1	POLI inh	FEN1 inh-1	Pol beta inh	WRN helicase inh-1	Pol kappa inh-1	Pol iota confirm	Pol eta inh-2	WRN helicase inh-2	TO displacement	BLM counter	others
COc1ccc(NS(=O)(=O)c2ccc(N)c(C(=O)O)c2)cc1	2%	1%	7%	-1%	-1%	-1%	x	x	x	x	x
O=C(CSc1nc2ccsc2c(=O)n1CC1CCC(C(=O)O)CC1)c1ccc(Cl)cc1 (stereo not drawn)	40µM*	20µM*	u	22µM*	u	u	42*	x	24µM*	10%	15µM*	Pol kappa inh-2=60*
Nc1ccc2c(c1)C(=O)C(=O)c1ccccc1-2	0.79µM*	1µM*	u	5µM*	35µM*	-8%	6.7*	4.8*	19µM*	u	3.4µM*	TbPGK inh=1.6µM*;GALK inh confirm=2.4µM*;GALK redox cs=1.3µM*;HEK293 viability=7.9µM*
C=C1C=C(C)n2ncc(C(=O)Nc3cccc(C(=O)Nc4cccc(C(F)(F)F)c4)c3)c2N1	x	7%	-16%	x	x	-10%	x	x	x	x	x
O=C(CCCN1C(=O)/C(=C/c2ccco2)SC1=S)Nc1cccc(C(=O)O)c1	20µM*	14µM*	u	3.2µM*	35µM*	22µM*	24*	15*	19µM*	-8%	19µM*
COCCn1c(=O)cnc2cnc(Oc3ccc(OC)cc3)nc21	x	x	x	x	x	0%[60.1 µM]	x	x	x	x	x

Compound activity (PubChem BioAssay)
